Source: PubChem BioAssay (NCI)
Compounds without any hit were thinned out: in the full panel of roughly 83,000, 20% have a hit.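 For each line, cells grew in 96-well plates with the test compound present at a single concentration for 48 hours.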 Unmarked numbers belong to inactive results. Active and inactive are the calls of the source. Rule for the calls: active = growth percent below 10; inactive = the rest.

Columns and labels:
Test in all cases: NCI-60 one-dose screen, 48 h (100 = growth as untreated, 0 = no growth, -100 = all killed)
NCI-H23 lung = tested on: NCI-H23 lung
NCI-H226 lung = tested on: NCI-H226 lung
NCI-H322M lung = conditions: 10 µM unless noted
HOP-62 NSCLC = tested on: HOP-62 NSCLC
NCI-H460 lung = tested on: NCI-H460 lung
HOP-92 NSCLC = tested on: HOP-92 NSCLC
NCI-H522 lung = tested on: NCI-H522 lung
A549/ATCC NSCLC = tested on: A549/ATCC NSCLC
786-0 renal = tested on: 786-0 renal
COLO 205 colon = tested on: COLO 205 colon
DU-145 prostate = tested on: DU-145 prostate
K-562 leukemia = tested on: K-562 leukemia
MALME-3M melanoma = tested on: MALME-3M melanoma
MDA-MB-231 breast = tested on: MDA-MB-231 breast
RXF 393 renal = tested on: RXF 393 renal
SF-268 CNS = tested on: SF-268 CNS
SF-295 CNS = tested on: SF-295 CNS
SF-539 CNS = tested on: SF-539 CNS
UACC-257 melanoma = tested on: UACC-257 melanoma
M14 melanoma = tested on: M14 melanoma

COc1cc2nc3cc([N+](=O)[O-])ccc3c(NCCNCC(C)(C)O)c2cc1OC
growth (NCI-H23 lung; 10 µM unless noted): -34.1% (active)
growth (NCI-H226 lung; 10 µM unless noted): -4.58% (active)
growth (NCI-H322M lung): -3.78% (active)
growth (HOP-62 NSCLC; 10 µM unless noted): -23% (active)
growth (NCI-H460 lung; 10 µM unless noted): -38.7% (active)
growth (HOP-92 NSCLC; 10 µM unless noted): -45.6% (active)
growth (NCI-H522 lung; 10 µM unless noted): -40.3% (active)
growth (A549/ATCC NSCLC; 10 µM unless noted): -9.76% (active)
growth (786-0 renal; 10 µM unless noted): 2.27% (active)
growth (COLO 205 colon; 10 µM unless noted): -70.1% (active)
growth (DU-145 prostate; 10 µM unless noted): -8.55% (active)
growth (K-562 leukemia; 10 µM unless noted): 1.28% (active)
growth (MALME-3M melanoma; 10 µM unless noted): -74.4% (active)
growth (MDA-MB-231 breast; 10 µM unless noted): -28.5% (active)
growth (RXF 393 renal; 10 µM unless noted): -47.3% (active)
growth (SF-268 CNS; 10 µM unless noted): -10.8% (active)
growth (SF-295 CNS; 10 µM unless noted): 16.4%
growth (SF-539 CNS; 10 µM unless noted): -20.8% (active)
growth (UACC-257 melanoma; 10 µM unless noted): -61.8% (active)
growth (M14 melanoma; 10 µM unless noted): -75.7% (active)

CCCCCCCC/C=C\CCCCCCCCOc1ccccc1CC(=O)NCC[N+]1(C)CCOCC1
growth (NCI-H23 lung; 10 µM unless noted): 69.5%
growth (NCI-H226 lung; 10 µM unless noted): 62.3%
growth (NCI-H322M lung): 93.7%
growth (HOP-62 NSCLC; 10 µM unless noted): 50.6%
growth (NCI-H460 lung; 10 µM unless noted): 39.4%
growth (HOP-92 NSCLC; 10 µM unless noted): 67.2%
growth (NCI-H522 lung; 10 µM unless noted): 51%
growth (A549/ATCC NSCLC; 10 µM unless noted): 74.4%
growth (786-0 renal; 10 µM unless noted): 55.6%
growth (COLO 205 colon; 10 µM unless noted): 17.3%
growth (DU-145 prostate; 10 µM unless noted): 85.3%
growth (K-562 leukemia; 10 µM unless noted): 56.9%
growth (MALME-3M melanoma; 10 µM unless noted): 100%
growth (MDA-MB-231 breast; 10 µM unless noted): 80.1%
growth (RXF 393 renal; 10 µM unless noted): 24.7%
growth (SF-268 CNS; 10 µM unless noted): 66.8%
growth (SF-295 CNS; 10 µM unless noted): 67.6%
growth (SF-539 CNS; 10 µM unless noted): 91.3%
growth (UACC-257 melanoma; 10 µM unless noted): 83.8%
growth (M14 melanoma; 10 µM unless noted): 75.6%

O=C1/C(=C/c2ccc(F)c(F)c2)CN(C(=O)C(Cl)Cl)C/C1=C\c1ccc(F)c(F)c1
growth (NCI-H23 lung; 10 µM unless noted): -81.2% (active)
growth (NCI-H226 lung; 10 µM unless noted): -17% (active)
growth (NCI-H322M lung): -86% (active)
growth (HOP-62 NSCLC; 10 µM unless noted): -57.7% (active)
growth (NCI-H460 lung; 10 µM unless noted): -71.9% (active)
growth (HOP-92 NSCLC; 10 µM unless noted): -62.6% (active)
growth (NCI-H522 lung; 10 µM unless noted): -81.8% (active)
growth (A549/ATCC NSCLC; 10 µM unless noted): -52.1% (active)
growth (786-0 renal; 10 µM unless noted): -96% (active)
growth (COLO 205 colon; 10 µM unless noted): -85.8% (active)
growth (DU-145 prostate; 10 µM unless noted): -98.1% (active)
growth (K-562 leukemia; 10 µM unless noted): -19.4% (active)
growth (MALME-3M melanoma; 10 µM unless noted): -80.2% (active)
growth (MDA-MB-231 breast; 10 µM unless noted): -73.7% (active)
growth (RXF 393 renal; 10 µM unless noted): -93.1% (active)
growth (SF-268 CNS; 10 µM unless noted): -39.4% (active)
growth (SF-295 CNS; 10 µM unless noted): -96.8% (active)
growth (SF-539 CNS; 10 µM unless noted): -98.9% (active)
growth (UACC-257 melanoma; 10 µM unless noted): -74.8% (active)
growth (M14 melanoma; 10 µM unless noted): -90.1% (active)

CC(=O)/C=C/c1ccc(N(CCO)Cc2ccc(C(C)(C)C)cc2)cc1
growth (NCI-H23 lung; 10 µM): 75.5%
growth (NCI-H23 lung; 100 µM): -70.7% (active)
growth (NCI-H226 lung; 10 µM): 72.9%
growth (NCI-H226 lung; 100 µM): -78.1% (active)
growth (NCI-H322M lung): -98.7% [100 µM] (active)
growth (HOP-62 NSCLC; 10 µM): 78.6%
growth (HOP-62 NSCLC; 100 µM): -92.7% (active)
growth (NCI-H460 lung; 10 µM): 74.4%
growth (NCI-H460 lung; 100 µM): -86% (active)
growth (HOP-92 NSCLC; 10 µM): 54.7%
growth (HOP-92 NSCLC; 100 µM): -94.5% (active)
growth (NCI-H522 lung; 10 µM): 70.1%
growth (NCI-H522 lung; 100 µM): -71% (active)
growth (A549/ATCC NSCLC; 10 µM): 66.3%
growth (A549/ATCC NSCLC; 100 µM): -99.3% (active)
growth (786-0 renal; 10 µM): 87.5%
growth (786-0 renal; 100 µM): -93.4% (active)
growth (COLO 205 colon; 10 µM): 90.1%
growth (COLO 205 colon; 100 µM): -76.6% (active)
growth (DU-145 prostate; 10 µM): 78%
growth (DU-145 prostate; 100 µM): -99.7% (active)
growth (K-562 leukemia; 10 µM): 54.6%
growth (K-562 leukemia; 100 µM): -49.3% (active)
growth (MALME-3M melanoma; 10 µM): 84.5%
growth (MALME-3M melanoma; 100 µM): -85.8% (active)
growth (MDA-MB-231 breast; 10 µM): 77.5%
growth (MDA-MB-231 breast; 100 µM): -90.4% (active)
growth (RXF 393 renal; 10 µM): 87.5%
growth (RXF 393 renal; 100 µM): -75.9% (active)
growth (SF-268 CNS; 10 µM): 78.9%
growth (SF-268 CNS; 100 µM): -82.2% (active)
growth (SF-295 CNS; 10 µM): 63.5%
growth (SF-295 CNS; 100 µM): -84.9% (active)
growth (SF-539 CNS; 10 µM): 86.9%
growth (SF-539 CNS; 100 µM): -96.4% (active)
growth (UACC-257 melanoma; 10 µM): 80.8%
growth (UACC-257 melanoma; 100 µM): -79.5% (active)
growth (M14 melanoma; 10 µM): 69.4%
growth (M14 melanoma; 100 µM): -84.9% (active)

CCCCC(NC(=O)CN1C(=O)/C(=C/C(C)=C/c2ccccc2)SC1=S)C(=O)O (centres undefined)
growth (NCI-H23 lung; 10 µM unless noted): 94.8%
growth (NCI-H226 lung; 10 µM unless noted): 93.9%
growth (NCI-H322M lung): 103%
growth (HOP-62 NSCLC; 10 µM unless noted): 93%
growth (NCI-H460 lung; 10 µM unless noted): 102%
growth (HOP-92 NSCLC; 10 µM unless noted): 62.8%
growth (NCI-H522 lung; 10 µM unless noted): 93.8%
growth (A549/ATCC NSCLC; 10 µM unless noted): 98.5%
growth (786-0 renal; 10 µM unless noted): 104%
growth (COLO 205 colon; 10 µM unless noted): 119%
growth (DU-145 prostate; 10 µM unless noted): 111%
growth (K-562 leukemia; 10 µM unless noted): 107%
growth (MALME-3M melanoma; 10 µM unless noted): 91.8%
growth (MDA-MB-231 breast; 10 µM unless noted): 92.7%
growth (RXF 393 renal; 10 µM unless noted): 105%
growth (SF-268 CNS; 10 µM unless noted): 100%
growth (SF-295 CNS; 10 µM unless noted): 95%
growth (SF-539 CNS; 10 µM unless noted): 101%
growth (UACC-257 melanoma; 10 µM unless noted): 104%
growth (M14 melanoma; 10 µM unless noted): 96.6%
